Laboratory results taken from PubChem BioAssay (Tox21).
“And” between values parts separate entries of the source, which are not always exact repeats. Equal values may be shown once. Records with an inconclusive call do not appear. Some compounds were tested as several samples or in several runs, with calls that do not always agree. The source made the active and inactive calls. Unless noted, calls come from the whole dose curve; as a rule, active = well fitted curve in the direction sought with a large enough effect in the repeat runs; inconclusive = weak or mixed curves; inactive = no such curve, though single readings can be large; an effect the other way counts as inactive or inconclusive.

Legend:
[1] = qHTS assay to identify small molecule antagonists of the estrogen receptor alpha (ER-alpha) signaling pathway using the BG1 cell line in the presence of 0.1 nM 17-beta-estradiol - cell viability counter screen (AID 1259241); note: nearly all actives have a fitted effect of over 40% in size
In short: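 CellTiter-Fluor read (30 min, 37C) on ER-alpha/ERE-luc VM7Luc4E2 cells; 22 hr compound treatment; agonist 0.1 nM E2 final; same-well multiplex.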

[2] = qHTS assay to identify small molecule antagonists of the androgen receptor (AR) signaling pathway using the MDA cell line in the presence of 0.5 nM R1881 - cell viability counter screen (AID 1259242); note: nearly all actives have a fitted effect of over 45% in size; note: potency is the fitted concentration of half-maximal effect
In short: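 MDA-kb2 cells (human breast carcinoma, stably carrying MMTV-luciferase reporter) were exposed to compounds with 0.5 nM R1881 (final) for 16 hr at 37C, 0% CO2; viability then read as live-cell protease fluorescence (CellTiter-Fluor, 30 min) in the same wells.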

[3] = target: Estrogen receptor (Homo sapiens) (UniProt P03372); experiment: qHTS assay to identify small molecule antagonists of the estrogen receptor alpha (ER-alpha) signaling pathway using the BG1 cell line in the presence of 0.1 nM 17-beta-estradiol (AID 1259244); note: nearly all actives have a fitted effect of over 50% in size; note: potency is the fitted concentration of half-maximal effect
Sequence of Estrogen receptor (Homo sapiens) (P03372 whole entry, looked up): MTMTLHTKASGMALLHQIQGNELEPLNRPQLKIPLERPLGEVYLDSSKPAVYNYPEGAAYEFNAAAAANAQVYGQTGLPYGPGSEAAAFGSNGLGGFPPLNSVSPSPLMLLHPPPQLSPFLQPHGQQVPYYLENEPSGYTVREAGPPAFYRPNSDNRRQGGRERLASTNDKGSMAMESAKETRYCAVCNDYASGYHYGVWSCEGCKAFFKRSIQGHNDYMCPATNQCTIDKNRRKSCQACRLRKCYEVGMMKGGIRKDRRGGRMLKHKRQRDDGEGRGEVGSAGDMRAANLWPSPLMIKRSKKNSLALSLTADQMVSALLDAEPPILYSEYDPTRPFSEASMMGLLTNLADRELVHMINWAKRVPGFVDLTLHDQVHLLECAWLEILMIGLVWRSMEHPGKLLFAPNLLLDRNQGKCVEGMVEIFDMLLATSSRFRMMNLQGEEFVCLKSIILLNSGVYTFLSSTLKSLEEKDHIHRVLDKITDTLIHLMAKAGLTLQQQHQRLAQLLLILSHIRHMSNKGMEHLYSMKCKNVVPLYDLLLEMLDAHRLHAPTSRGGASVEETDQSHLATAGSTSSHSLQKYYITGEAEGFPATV
In short: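 VM7Luc4E2 cells (endogenous full-length ER-alpha, stable 4xERE-luciferase) were grown 5 days in phenol red-free medium with charcoal-stripped FBS, then exposed 22 h at 37C to compounds plus 0.1 nM (final) 17beta-estradiol; ONE-Glo luminescence read-out.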

[4] = qHTS assay to identify small molecule HDAC inhibitors (AID 1259364); note: nearly all actives have a fitted effect of over 45% in size; note: potency is the fitted concentration of half-maximal effect
In short: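 Wild-type HCT-116 cells were plated overnight, exposed to compounds for 2 h at 37 °C, then given HDAC-Glo class I/II luminogenic reagent for 30 min at room temperature before luminescence was read.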

[5] = qHTS assay to identify small molecule HDAC inhibitors - cell viability counter screen (AID 1259365); note: series mostly up to about 92 µM; nearly all actives have a fitted effect of over 50% in size
In short: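 To flag cytotoxic hits, 1,500 wild-type HCT-116 cells per well, plated the day before, receive test compounds for 2hr at 37 C before CellTiter-Glo reagent and a luminescence read.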

[6] = qHTS assay to identify small molecule agonists of the sonic hedgehog signaling (Shh) pathway - cell viability counter screen (AID 1259366); note: nearly all actives have a fitted effect of over 50% in size; note: potency is the fitted concentration of half-maximal effect
In short: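 Fluorescence from CellTiter-Fluor reports live cells in this counter screen. NIH/3T3-derived Gli1-Luc reporter cells receive test compounds for 24hr at 37C; reagent goes in at 23hr.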

[7] = qHTS assay to identify small molecule antagonists of the sonic hedgehog signaling (Shh) pathway - cell viability counter screen (AID 1259367); note: nearly all actives have a fitted effect of over 55% in size
In short: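 NIH/3T3-derived Gli1-Luc reporter cells (2,000 per well) rested 4 hr at 37 C, then received DMSO compounds plus conditioned medium. After 23 hr of treatment, CellTiter-Fluor was added for 1 hr at 37C and fluorescence read.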

[8] = qHTS assay to identify small molecule agonists of the sonic hedgehog signaling (Shh) pathway (AID 1259368; calls by dose curve; note: series mostly up to about 92 µM; nearly all actives have a fitted effect of over 15% in size)
In short: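 NIH/3T3-derived 3T3Gli1-Luc cells carrying a stably integrated Gli1 response element–firefly luciferase reporter were plated, left 4 hr at 37 C, then given compounds in DMSO for 24 hr. Luminescence was read 30 min after adding luciferase reagent.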

[9] = qHTS assay to identify small molecule antagonists of the sonic hedgehog signaling (Shh) pathway (AID 1259369; calls by dose curve; note: nearly all actives have a fitted effect of over 45% in size; note: potency is the fitted concentration of half-maximal effect)
In short: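 NIH/3T3-derived 3T3Gli1-Luc cells with stably integrated Gli1-Luc reporter were preincubated 4hr at 37 C, then given compounds in DMSO plus Shh conditioned medium and incubated 24hr. Firefly luciferase luminescence read after 30min reagent at room temperature.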

[10] = target: Estrogen receptor beta (Homo sapiens) (UniProt Q92731); experiment: qHTS assay to identify small molecule agonists of the estrogen receptor beta (ER-beta) signaling pathway (AID 1259377; active = well fitted activation curve with a large enough effect in the signal ratio in the repeat runs, not every such curve was filed as active; the % refers to the signal ratio)
Sequence of Estrogen receptor beta (Homo sapiens) (Q92731 whole entry, looked up): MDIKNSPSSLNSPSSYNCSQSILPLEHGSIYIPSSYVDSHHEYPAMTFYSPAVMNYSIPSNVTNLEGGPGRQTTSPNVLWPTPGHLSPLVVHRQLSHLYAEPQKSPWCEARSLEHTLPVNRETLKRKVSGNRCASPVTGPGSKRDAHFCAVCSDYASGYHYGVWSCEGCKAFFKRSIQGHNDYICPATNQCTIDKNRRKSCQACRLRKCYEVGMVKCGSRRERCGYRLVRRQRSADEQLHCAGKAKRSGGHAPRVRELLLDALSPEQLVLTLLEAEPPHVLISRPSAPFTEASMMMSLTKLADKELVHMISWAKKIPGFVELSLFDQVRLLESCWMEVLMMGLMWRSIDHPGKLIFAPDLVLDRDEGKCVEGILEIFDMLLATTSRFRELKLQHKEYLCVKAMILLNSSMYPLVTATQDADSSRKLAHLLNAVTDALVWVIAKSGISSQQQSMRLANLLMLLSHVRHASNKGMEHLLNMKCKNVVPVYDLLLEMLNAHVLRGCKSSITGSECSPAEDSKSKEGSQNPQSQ
In short: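 Screening used GripTite ER-beta-UAS-bla cells held in 2% charcoal-stripped FBS medium. After overnight (16 hr) compound incubation at 37C, beta-lactamase activity was detected with a FRET substrate by fluorescence.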

[11] = target: Estrogen receptor beta (Homo sapiens) (UniProt Q92731); experiment: qHTS assay to identify small molecule antagonists of the estrogen receptor beta (ER-beta) signaling pathway (AID 1259378; active = well fitted inhibition curve with a large enough effect in the signal ratio in the repeat runs, not every such curve was filed as active; the % refers to the signal ratio; note: potency is the fitted concentration of half-maximal effect)
In short: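 ER-beta-UAS-bla HEK293T (GripTite) cells in 2% charcoal-stripped FBS medium were preincubated 6 hr at 37C, dosed with compound, then stimulated with 1 nM E2 (final) for 16 hr; beta-lactamase reporter read by B/G FRET fluorescence after 2 hr substrate loading.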

[12] = qHTS assay to identify small molecule agonists of the androgen receptor (AR) signaling pathway in the presence of an antagonist - cell viability counter screen (AID 1259379); note: series mostly up to about 92 µM; nearly all actives have a fitted effect of over 25% in size
In short: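 MDA-kb2 human breast carcinoma cells (stable MMTV-luciferase, AR/GR responsive) were seeded 3,000 cells/well, pre-incubated 5 hr at 37C without CO2, then given 3.0uM nilutamide and compounds at 15 concentrations for 16 hr. Viability was read by CellTiter-Fluor fluorescence.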

[13] = qHTS assay to identify small molecule agonists of the estrogen receptor beta (ER-beta) signaling pathway - cell viability counter screen (AID 1259380); note: nearly all actives have a fitted effect of over 30% in size; note: potency is the fitted concentration of half-maximal effect
In short: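 ER-beta-UAS-bla HEK293T cells in medium with 2% charcoal-stripped FBS were preincubated 6 hr at 37C, dosed with compound in DMSO for 16 hr, then after the bla read, CellTiter-Glo was added for 30 min at room temperature; luminescence recorded.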

[14] = qHTS assay to identify small molecule antagonists of the estrogen receptor beta (ER-beta) signaling pathway - cell viability counter screen (AID 1259382); note: series mostly up to about 92 µM; nearly all actives have a fitted effect of over 55% in size
In short: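 ER-beta-UAS-bla HEK293T cells (2,000/well, 2% charcoal-stripped FBS) were pre-incubated 6 hr at 37C, then given compound plus 1nM final 17-beta-estradiol for 16 hr. Viability was read in the same wells by CellTiter-Glo luminescence after 30 min at room temperature.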

[15] = target: Estrogen receptor (Homo sapiens) (UniProt P03372); experiment: qHTS assay to identify small molecule agonists of the estrogen receptor alpha (ER-alpha) signaling pathway in the presence of an antagonist (AID 1259383; calls by dose curve; note: top concentration of the series differs between compounds; nearly all actives have a fitted effect of over 15% in size)
In short: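 VM7Luc4E2 cells (endogenous full-length ER-alpha, 4×ERE-luciferase) were precultured 5 days in phenol red-free medium with 10% charcoal-stripped FBS, given 10.0nM ICI-182,780 (final), then treated with compounds at 15 concentrations for 22hr at 37C; luminescence read with ONE-Glo.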

[16] = qHTS assay to identify small molecule agonists or antagonists of the thyroid stimulating hormone receptor (TSHR) signaling pathway - wild type cell line counter screen (AID 1259384; calls by dose curve)
In short: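 Wild-type HEK293 cells were plated 18 h at 37 C/5% CO2, pin-dosed with compound plus Ro20-1724 medium, held 30 min at room temperature, then given cAMP-d2 and anti-cAMP-cryptate; fluorescence was read after 1 h. Fifteen concentrations, triplicate.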

[17] = target: Androgen receptor (Homo sapiens) (UniProt P10275); experiment: qHTS assay to identify small molecule antagonists of the androgen receptor (AR) signaling pathway using the MDA cell line in the presence of 0.5 nM R1881 (AID 1259243); note: nearly all actives have a fitted effect of over 50% in size
Sequence of Androgen receptor (Homo sapiens) (P10275 whole entry, looked up): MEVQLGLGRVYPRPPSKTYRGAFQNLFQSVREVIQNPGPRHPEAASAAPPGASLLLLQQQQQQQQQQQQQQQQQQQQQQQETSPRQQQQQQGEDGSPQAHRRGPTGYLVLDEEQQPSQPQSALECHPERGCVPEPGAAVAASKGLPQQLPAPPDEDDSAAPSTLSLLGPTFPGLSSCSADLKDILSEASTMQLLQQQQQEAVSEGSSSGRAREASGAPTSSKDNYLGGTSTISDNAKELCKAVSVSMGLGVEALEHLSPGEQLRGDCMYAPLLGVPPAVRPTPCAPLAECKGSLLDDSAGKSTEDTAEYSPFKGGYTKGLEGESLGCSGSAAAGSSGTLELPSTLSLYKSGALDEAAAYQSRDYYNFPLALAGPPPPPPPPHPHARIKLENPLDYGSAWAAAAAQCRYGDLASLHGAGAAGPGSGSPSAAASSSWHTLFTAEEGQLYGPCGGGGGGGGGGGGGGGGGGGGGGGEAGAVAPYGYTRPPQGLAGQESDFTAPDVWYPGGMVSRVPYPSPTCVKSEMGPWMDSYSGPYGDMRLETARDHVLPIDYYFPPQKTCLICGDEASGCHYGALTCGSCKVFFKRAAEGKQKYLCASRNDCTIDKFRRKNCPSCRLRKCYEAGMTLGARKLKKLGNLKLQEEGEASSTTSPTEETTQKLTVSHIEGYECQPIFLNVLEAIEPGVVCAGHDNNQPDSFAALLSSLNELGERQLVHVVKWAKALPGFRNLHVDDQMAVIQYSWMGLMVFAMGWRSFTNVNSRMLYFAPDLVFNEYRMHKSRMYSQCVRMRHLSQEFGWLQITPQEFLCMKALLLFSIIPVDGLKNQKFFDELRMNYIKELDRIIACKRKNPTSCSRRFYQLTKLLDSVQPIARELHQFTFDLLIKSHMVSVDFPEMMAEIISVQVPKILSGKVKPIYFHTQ
In short: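 MDA-kb2 human breast carcinoma cells carrying an MMTV-luciferase reporter (AR- and GR-responsive) were plated, rested 5 hr at 37C, dosed with compounds, then stimulated with 0.5 nM R1881 (final) for 16 hr; luminescence was read after ONE-Glo.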

[18] = qHTS assay to identify small molecule phospholipidosis (PLD) inducers (AID 1259344; active = well fitted curve in the direction sought with a large enough effect; an effect the other way counts as inactive or inconclusive)
In short: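 HepG2 cells on collagen I, attached 4 h at 37 C, were co-treated with compound and LipidTOX Red dye for 24 h at 37 C, then fixed with paraformaldehyde plus Hoechst 33342 and imaged by high-content microscopy for phospholipid accumulation.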

[19] = target: Androgen receptor (Homo sapiens) (UniProt P10275); experiment: qHTS assay to identify small molecule agonists of the androgen receptor (AR) signaling pathway in the presence of an antagonist (AID 1259381; calls by dose curve; note: nearly all actives have a fitted effect of over 15% in size; note: potency is the fitted concentration of half-maximal effect)
In short: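 MDA-kb2 human breast carcinoma cells carrying an MMTV-luciferase reporter (AR- and GR-responsive) were treated with compounds at 15 concentrations plus 3.0uM final nilutamide for 16hr at 37C without CO2; luminescence was read after ONE-Glo addition.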

Measured: Potency

CCOc1cc(Oc2ccc(C(F)(F)F)cc2Cl)ccc1[N+](=O)[O-]
inactive: [1] | [2] | [3] | [4] | [5] | [6] | [7] | [8] | [9] | [10] | [11] | [12] | [13] | [14] | [15] | [16]

Nc1ccc(Cl)cc1N
inactive and 30.6 µM (active): [9]
active: [4] 19.3 µM | [13] 54.5 µM | [19] 4.86 µM
inactive: [1] | [2] | [17] | [18] | [5] | [6] | [12] | [16]

OCC(O)CO
inactive: [1] | [2] | [3] | [4] | [5] | [6] | [7] | [8] | [9] | [10] | [11] | [12] | [13] | [14] | [15] | [16]

C#CCOS(=O)OC1CCCCC1Oc1ccc(C(C)(C)C)cc1 (configuration not stated)
active: [2] 6.11 µM | [3] 8.64 µM and 15.4 µM | [6] 24.4 µM and 54.5 µM | [9] 687 nM and 2.17 µM | [11] 5.45 µM and 4.86 µM | [13] 27.3 µM
inactive: [1] | [4] | [5] | [8] | [10] | [14] | [15] | [16]

O=C(NC(=O)c1c(F)cccc1F)Nc1ccc(Cl)cc1
inactive: [1] | [2] | [3] | [4] | [5] | [6] | [8] | [9] | [10] | [11] | [13] | [14] | [15] | [16]

Nc1cccnc1
inactive: [1] | [2] | [3] | [5] | [6] | [8] | [9] | [10] | [11] | [12] | [13] | [14] | [15] | [16]

c1ccc(-c2cccc(-c3ccccc3)c2)cc1
active: [13] 19.5 µM and 30.6 µM
inactive: [1] | [2] | [3] | [4] | [5] | [6] | [7] | [8] | [9] | [12] | [14] | [15] | [16]

N#CC(Br)Br
inactive: [1] | [2] | [3] | [4] | [5] | [6] | [8] | [9] | [10] | [11] | [13] | [14] | [15] | [16]

O=P(Oc1ccccc1)(Oc1ccccc1)Oc1ccccc1
active: [9] 1.08 µM and 2.43 µM | [13] 34.4 µM
inactive: [1] | [2] | [3] | [5] | [6] | [7] | [8] | [10] | [12] | [14] | [15] | [16]

CCOc1cc(C=O)ccc1O
inactive: [1] | [2] | [18] | [4] | [5] | [6] | [8] | [9] | [12] | [13] | [14] | [16]

CCCCCCOC(=O)c1ccccc1C(=O)OCCCCCC
inactive: [1] | [2] | [3] | [5] | [6] | [8] | [9] | [12] | [13] | [14] | [15] | [16]
49.5 µM (active) and inactive: [4]

Cc1cc(Cl)ccc1OCCCC(=O)O
inactive: [1] | [2] | [17] | [4] | [5] | [6] | [8] | [9] | [10] | [12] | [13] | [19] | [14] | [16]
